# Measurements reported in PubChem BioAssay (EPA / NIEHS).
# Records with an inconclusive call do not appear. Active and inactive are the calls of the source. How the source made its calls, unless noted: active means hit-call score of the fitted dose curve at least 0.9, where 1 is the maximum; inactive means score below 0.9.
# What was measured:
# [1] = biological target: Paired box protein Pax-6 (Homo sapiens) (UniProt P26367); assay: ATG_Pax6_CIS: Attagene CIS-FACTORIAL HepG2 Assay for human Paired Box 6 (PAX6) (AID 2282956); details: HepG2 CIS-FACTORIAL PAX6 reporter transcription, RNA readout; actives raise or lower the signal
# Paired box protein Pax-6 (Homo sapiens), sequence (P26367 whole entry, looked up): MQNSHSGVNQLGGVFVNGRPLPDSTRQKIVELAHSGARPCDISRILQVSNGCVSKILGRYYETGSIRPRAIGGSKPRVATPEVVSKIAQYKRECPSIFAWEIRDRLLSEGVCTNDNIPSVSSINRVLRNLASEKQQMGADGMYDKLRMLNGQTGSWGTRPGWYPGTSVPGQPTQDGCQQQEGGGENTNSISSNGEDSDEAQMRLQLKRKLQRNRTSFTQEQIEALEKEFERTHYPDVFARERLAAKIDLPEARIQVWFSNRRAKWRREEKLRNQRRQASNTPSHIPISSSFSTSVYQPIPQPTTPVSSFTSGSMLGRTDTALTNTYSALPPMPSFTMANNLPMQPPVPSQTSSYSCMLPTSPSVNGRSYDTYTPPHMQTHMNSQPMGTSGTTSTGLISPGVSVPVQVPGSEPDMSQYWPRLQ
# Method in brief: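 Transient MRTU transfection of HepG2 → compound exposure 24 h → TriZol RNA, oligo(dT) RT → PCR, 6-FAM primer extension, HpaI cut → capillary electrophoresis; activity fitted both directions against DMSO.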
# [2] = ATG_PXRE_CIS: Attagene CIS-FACTORIAL HepG2 Assay for human Pregnane X Receptor Element (PXRE) (AID 2282957); details: HepG2 Attagene CIS-FACTORIAL PXRE reporter, mRNA; actives raise or lower the signal
# Method in brief: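 Transiently transfected HepG2 cells were dosed and incubated for 24 h. RNA was then isolated, DNase-treated, reverse-transcribed and reporter sequences amplified. Labeled, HpaI-digested fragments were quantified by capillary electrophoresis against DMSO.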
# [3] = ATG_RORE_CIS: Attagene CIS-FACTORIAL HepG2 Assay for human RAR-related Orphan Receptor Element (RORE) (AID 2282959); details: HepG2 Attagene cis-factorial RORE reporter, mRNA; actives raise or lower the signal
# Method in brief: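 Transfect HepG2 with MRTUs; treat 24 h; extract RNA; RT with oligo(dT); PCR with reporter-specific primers; 6-FAM primer extension; HpaI digest 2 h at 37 C; capillary electrophoresis. Fit vs DMSO, bidirectional.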
# [4] = ATG_Sox_CIS: Attagene CIS-FACTORIAL HepG2 Assay for human SRY-box transcription factor (SOX) (AID 2282960); details: HepG2 Attagene cis-factorial SOX reporter, mRNA; actives raise or lower the signal
# Method in brief: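 Fluorescence-labelled cDNA fragments from reporter transcripts, sized by CE, give the signal. Cells: HepG2, transiently transfected with cis-regulated reporter units. Exposure 24 h; DMSO negative control; bidirectional curve fitting.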
# [5] = biological target: Transcription factor Sp1 (Homo sapiens) (UniProt P08047); assay: ATG_Sp1_CIS: Attagene CIS-FACTORIAL HepG2 Assay for human Specificity Protein 1 (Sp1) (AID 2282961); details: HepG2 Sp1 cis-reporter transcription, actives raise or lower the signal
# Transcription factor Sp1 (Homo sapiens), sequence (P08047 whole entry, looked up): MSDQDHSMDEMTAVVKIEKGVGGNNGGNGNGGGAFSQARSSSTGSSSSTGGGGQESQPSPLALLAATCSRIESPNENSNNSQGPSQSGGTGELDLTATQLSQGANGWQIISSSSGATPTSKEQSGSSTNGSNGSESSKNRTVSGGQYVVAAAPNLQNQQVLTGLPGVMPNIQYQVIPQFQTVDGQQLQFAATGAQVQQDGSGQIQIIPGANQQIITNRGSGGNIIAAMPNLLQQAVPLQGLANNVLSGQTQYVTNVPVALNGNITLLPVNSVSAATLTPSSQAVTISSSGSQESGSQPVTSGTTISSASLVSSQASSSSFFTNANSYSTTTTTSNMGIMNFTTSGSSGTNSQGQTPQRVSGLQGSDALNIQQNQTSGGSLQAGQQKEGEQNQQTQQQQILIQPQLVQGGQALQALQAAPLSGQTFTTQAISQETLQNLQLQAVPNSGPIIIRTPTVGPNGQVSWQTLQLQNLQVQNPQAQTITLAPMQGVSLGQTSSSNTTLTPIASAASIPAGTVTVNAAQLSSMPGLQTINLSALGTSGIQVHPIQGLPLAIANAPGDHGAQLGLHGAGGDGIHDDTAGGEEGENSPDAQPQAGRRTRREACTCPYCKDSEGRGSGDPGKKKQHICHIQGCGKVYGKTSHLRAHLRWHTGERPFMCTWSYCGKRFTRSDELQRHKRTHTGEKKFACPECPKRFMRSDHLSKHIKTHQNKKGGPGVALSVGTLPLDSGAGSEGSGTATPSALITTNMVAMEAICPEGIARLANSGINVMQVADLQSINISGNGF
# Method in brief: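 Chemicals are dosed onto HepG2 cells transfected with multiple cis-promoter reporter constructs, and after 24 h reporter RNA is reverse-transcribed, PCR-amplified and resolved by capillary electrophoresis for fluorescence quantitation; activity is scored up or down against DMSO.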
# [6] = ATG_SREBP_CIS: Attagene CIS-FACTORIAL HepG2 Assay for human Sterol Regulatory Element Binding (SREBP) (AID 2282962); details: HepG2 Attagene cis-factorial SREBP reporter, mRNA; actives raise or lower the signal
# Method in brief: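 Transfected HepG2 (cis-regulated reporter library, endogenous TFs) → compound 24 h → total RNA → oligo(dT) RT → reporter-specific PCR → FAM primer extension, HpaI cut → CE fluorescence. Fit bidirectional vs DMSO.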
# [7] = biological target: Signal transducer and activator of transcription 3 (Homo sapiens) (UniProt P40763); assay: ATG_STAT3_CIS: Attagene CIS-FACTORIAL HepG2 Assay for human Signal Transducer and Activator of Transcription 3 (STAT3) (AID 2282963); details: HepG2, Attagene cis-factorial STAT3 reporter transcription; actives raise or lower the signal
# Signal transducer and activator of transcription 3 (Homo sapiens), sequence (P40763 whole entry, looked up): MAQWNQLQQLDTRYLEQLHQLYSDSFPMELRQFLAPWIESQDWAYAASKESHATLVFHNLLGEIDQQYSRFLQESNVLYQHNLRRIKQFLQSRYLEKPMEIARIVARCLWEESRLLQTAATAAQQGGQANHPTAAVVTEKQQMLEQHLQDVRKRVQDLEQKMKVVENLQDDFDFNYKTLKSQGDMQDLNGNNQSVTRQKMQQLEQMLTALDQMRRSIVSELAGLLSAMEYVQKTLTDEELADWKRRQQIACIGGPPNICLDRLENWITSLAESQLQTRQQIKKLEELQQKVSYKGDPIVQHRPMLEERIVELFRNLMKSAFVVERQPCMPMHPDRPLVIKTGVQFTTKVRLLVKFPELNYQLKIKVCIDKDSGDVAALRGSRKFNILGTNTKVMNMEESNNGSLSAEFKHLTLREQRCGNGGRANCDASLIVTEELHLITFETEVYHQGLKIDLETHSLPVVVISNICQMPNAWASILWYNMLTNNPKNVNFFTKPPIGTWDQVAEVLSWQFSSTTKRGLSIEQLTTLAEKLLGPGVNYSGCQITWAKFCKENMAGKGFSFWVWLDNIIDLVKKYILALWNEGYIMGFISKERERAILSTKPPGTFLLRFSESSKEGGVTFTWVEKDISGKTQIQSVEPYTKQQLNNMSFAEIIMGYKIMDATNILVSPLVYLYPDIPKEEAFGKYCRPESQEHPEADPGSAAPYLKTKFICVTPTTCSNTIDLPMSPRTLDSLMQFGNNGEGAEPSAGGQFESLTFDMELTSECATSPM
# Method in brief: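 HepG2 cells transiently transfected with cis-element-driven multiple reporter transcription units; after 24 h chemical exposure, reporter mRNA measured by RT-PCR, 6-FAM primer-extension labelling, HpaI digestion and capillary electrophoresis. Bidirectional fitting versus DMSO baseline.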
# [8] = ATG_TA_CIS: Attagene CIS-FACTORIAL HepG2 Assay for human TA Basal Promoter (AID 2282964); details: HepG2 Attagene CIS-factorial TA basal promoter reporter; actives raise or lower the signal
# Method in brief: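 HepG2 cells transiently transfected with multiple reporter units under cis promoter elements, reporting endogenous transcription factor activity; this endpoint tracks the TA basal promoter as background control. Reporter mRNA after 24 h dosing measured by RT-PCR/capillary electrophoresis; bidirectional fits versus DMSO.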
# [9] = ATG_TCF_b_cat_CIS: Attagene CIS-FACTORIAL HepG2 Assay for human T-Cell-Factor with beta-catenin (TCF/b-cat) (AID 2282965); details: HepG2 TCF/beta-catenin cis-reporter transcription, actives raise or lower the signal
# Method in brief: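 HepG2 cells transiently transfected with multiple cis-promoter-regulated reporter transcription units, so endogenous transcription factor activity is measured. Reporter mRNA read 24 hours after dosing by RT-PCR, fluorescent labelling and capillary electrophoresis; bidirectional fitting against DMSO.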
# [10] = ATG_TAL_CIS: Attagene CIS-FACTORIAL HepG2 Assay for human TAL Basal Promoter (AID 2282966); details: HepG2 Attagene cis-factorial TAL promoter reporter; actives raise or lower the signal;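 further: background control endpoint measuring basal TAL promoter reporter mRNA not a specific factor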
# Method in brief: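 Readout: reporter mRNA, fluorescence by CE. System: HepG2, transient multi-reporter transfection, endogenous TF activity. Exposure: 24 h. Analysis: bidirectional, DMSO-normalized; background control.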
# [11] = ATG_TGFb_CIS: Attagene CIS-FACTORIAL HepG2 Assay for human Transforming Growth Factor (TGF) (AID 2282967); details: HepG2 Attagene CIS TGFb reporter, mRNA transcription; actives raise or lower the signal
# Method in brief: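 HepG2 cells transiently transfected with cis-promoter-driven multiple reporter units measure endogenous TF activity; reporter mRNA quantified at 24 h by RT-PCR, FAM labeling, HpaI digestion and capillary electrophoresis. Bidirectional fit vs DMSO.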
# [12] = biological target: Nuclear receptor subfamily 1 group I member 3 (Homo sapiens) (UniProt Q14994); assay: ATG_CAR_TRANS: Attagene TRANS-FACTORIAL HepG2 Assay for human Constitutive Androstane Receptor (CAR) (AID 2282969; active means hit-call score of the fitted dose curve at least 0.9, where 1 is the maximum;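 further: activators raise reporter mRNA above DMSO so AC50 marks induction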); details: HepG2 Attagene TRANS-FACTORIAL CAR reporter
# Nuclear receptor subfamily 1 group I member 3 (Homo sapiens), sequence (Q14994 whole entry, looked up, the tested form may be a part): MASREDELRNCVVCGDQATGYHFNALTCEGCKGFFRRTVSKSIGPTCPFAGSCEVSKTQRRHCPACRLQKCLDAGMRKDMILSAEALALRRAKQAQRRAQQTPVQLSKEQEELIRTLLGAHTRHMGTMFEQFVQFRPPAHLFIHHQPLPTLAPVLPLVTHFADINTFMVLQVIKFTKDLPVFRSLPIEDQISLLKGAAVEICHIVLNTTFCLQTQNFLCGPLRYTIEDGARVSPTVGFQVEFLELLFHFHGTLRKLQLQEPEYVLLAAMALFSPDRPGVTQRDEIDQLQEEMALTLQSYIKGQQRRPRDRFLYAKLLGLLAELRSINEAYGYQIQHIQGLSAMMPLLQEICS
# Method in brief: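 HepG2 cells transiently transfected with multiplexed GAL4-UAS reporter units expressing chimeric NR-Gal4 proteins; compound exposure 24 h. Reporter mRNA measured by RT-PCR, 6-FAM labelling, HpaI digestion and capillary electrophoresis; gain-of-signal fitted against DMSO baseline.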
# [13] = biological target: X-box-binding protein 1 (Homo sapiens) (UniProt P17861); assay: ATG_Xbp1_CIS: Attagene CIS-FACTORIAL HepG2 Assay for human X-box Binding Protein 1 (XBP1) (AID 2282972); details: HepG2 XBP1 cis-element reporter, Attagene multiplex; actives raise or lower the signal
# X-box-binding protein 1 (Homo sapiens), sequence (P17861 whole entry, looked up): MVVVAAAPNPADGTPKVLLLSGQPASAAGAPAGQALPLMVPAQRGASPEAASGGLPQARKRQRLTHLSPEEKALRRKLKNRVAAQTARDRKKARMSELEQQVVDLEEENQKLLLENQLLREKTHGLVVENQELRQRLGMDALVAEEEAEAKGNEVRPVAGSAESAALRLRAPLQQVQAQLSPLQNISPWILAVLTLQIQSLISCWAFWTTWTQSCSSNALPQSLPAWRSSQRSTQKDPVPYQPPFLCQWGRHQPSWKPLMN
# Method in brief: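 HepG2, transient MRTU transfection (cis-promoter driven), 24 h compound exposure. Total RNA → oligo(dT) RT → PCR → 6-FAM labeling → HpaI cut → CE. Bidirectional fit vs DMSO.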
# [14] = ATG_M_19_TRANS: Attagene TRANS-FACTORIAL HepG2 Assay for M19 Transcription Factor (Internal Marker) (AID 2282974; active means hit-call score of the fitted dose curve at least 0.9, where 1 is the maximum); details: HepG2 Attagene TRANS-FACTORIAL M19 internal marker reporter
# Method in brief: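 Multiplexed TRANS format: HepG2 liver cells bearing transient GAL4-UAS reporter units, chemical treatment 24 h, reporter transcripts quantified by RT-PCR plus capillary electrophoresis. DMSO defines baseline.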
# [15] = ATG_GAL4_TRANS: Attagene TRANS-FACTORIAL HepG2 Assay for GAL4 (Internal Marker) (AID 2282976; active means hit-call score of the fitted dose curve at least 0.9, where 1 is the maximum); details: HepG2 Attagene TRANS GAL4 internal marker reporter
# Method in brief: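 Fluorescence from capillary electrophoresis of labelled RT-PCR products quantifies reporter mRNA induction after 24 h dosing of HepG2 cells carrying transfected GAL4-UAS reporter transcription units. Vehicle DMSO serves as baseline.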
# [16] = ATG_VDRE_CIS: Attagene CIS-FACTORIAL HepG2 Assay for human Vitamin D Receptor Element (VDRE) (AID 2282968); details: HepG2 VDRE cis-reporter transcription, actives raise or lower the signal
# Method in brief: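 HepG2 cells transiently transfected with cis-element reporter units, dosed 24 h; reporter mRNA measured by RT-PCR, 6-FAM labeling, HpaI digestion and capillary electrophoresis. Activity fitted bidirectionally against DMSO baseline.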
# [17] = biological target: Estrogen receptor (Homo sapiens) (UniProt P03372); assay: ATG_ERa_TRANS: Attagene TRANS-FACTORIAL HepG2 Assay for human Estrogen Receptor alpha (ERa) (AID 2282970; active means hit-call score of the fitted dose curve at least 0.9, where 1 is the maximum); details: HepG2 Attagene TRANS ERa GAL4 reporter, mRNA
# Estrogen receptor (Homo sapiens), sequence (P03372 whole entry, looked up, the tested form may be a part): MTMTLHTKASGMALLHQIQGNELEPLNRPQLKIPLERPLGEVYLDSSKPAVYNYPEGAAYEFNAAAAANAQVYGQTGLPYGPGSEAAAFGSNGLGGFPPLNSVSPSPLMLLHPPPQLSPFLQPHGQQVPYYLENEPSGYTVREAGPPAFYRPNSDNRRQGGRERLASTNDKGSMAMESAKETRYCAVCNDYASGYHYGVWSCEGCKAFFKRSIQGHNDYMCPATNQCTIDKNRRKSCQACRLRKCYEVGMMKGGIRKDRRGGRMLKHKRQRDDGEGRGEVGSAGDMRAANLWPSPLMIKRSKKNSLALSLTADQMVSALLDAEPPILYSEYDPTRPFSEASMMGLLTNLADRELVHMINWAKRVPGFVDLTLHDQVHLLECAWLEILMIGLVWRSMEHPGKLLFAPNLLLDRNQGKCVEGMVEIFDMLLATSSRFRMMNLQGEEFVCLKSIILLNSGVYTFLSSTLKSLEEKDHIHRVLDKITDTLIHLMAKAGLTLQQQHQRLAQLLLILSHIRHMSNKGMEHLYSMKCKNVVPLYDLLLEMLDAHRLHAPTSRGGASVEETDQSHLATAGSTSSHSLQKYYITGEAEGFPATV
# Method in brief: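 Transactivation via ERa-Gal4 chimera in HepG2; 24 hour incubation; reporter mRNA detected by fluorescence RT-PCR and capillary electrophoresis.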
# [18] = ATG_PPRE_CIS: Attagene CIS-FACTORIAL HepG2 Assay for human Peroxisome Proliferator-activated Response Element (PPRE) (AID 2282958); details: HepG2 PPRE cis-element reporter, Attagene transcription factor profiling; actives raise or lower the signal
# Method in brief: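 DMSO served as negative control and baseline for bidirectional curve fitting. Signal came from PPRE-regulated reporter mRNA in HepG2 cells, measured 24 h post-dosing by RT-PCR, 6-FAM primer extension and capillary electrophoresis.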
# [19] = biological target: Estrogen-related receptor gamma (Homo sapiens) (UniProt P62508); assay: ATG_ERRg_TRANS: Attagene TRANS-FACTORIAL HepG2 Assay for human Estrogen-Related Receptor gamma (ERRg) (AID 2282977; active means hit-call score of the fitted dose curve at least 0.9, where 1 is the maximum;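 further: hits increase reporter signal over DMSO so potencies reflect activators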); details: HepG2 Attagene TRANS reporter, ERRg transactivation
# Estrogen-related receptor gamma (Homo sapiens), sequence (P62508 whole entry, looked up, the tested form may be a part): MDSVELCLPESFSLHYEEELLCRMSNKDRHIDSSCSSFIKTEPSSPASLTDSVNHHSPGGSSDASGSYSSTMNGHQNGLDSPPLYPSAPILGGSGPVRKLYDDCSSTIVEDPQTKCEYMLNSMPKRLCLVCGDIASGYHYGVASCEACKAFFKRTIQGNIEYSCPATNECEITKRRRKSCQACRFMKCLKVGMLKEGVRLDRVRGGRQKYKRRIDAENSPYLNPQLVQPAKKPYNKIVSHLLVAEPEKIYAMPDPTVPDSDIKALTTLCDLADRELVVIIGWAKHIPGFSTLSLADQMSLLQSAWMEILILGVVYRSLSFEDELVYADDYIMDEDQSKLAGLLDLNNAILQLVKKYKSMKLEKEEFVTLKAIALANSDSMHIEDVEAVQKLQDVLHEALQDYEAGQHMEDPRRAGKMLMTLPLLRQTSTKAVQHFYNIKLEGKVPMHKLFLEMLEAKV
# Method in brief: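 Transient HepG2 transfectants, 24 h compound exposure, GAL4-UAS reporter mRNA by RT-PCR/6-FAM labelling/capillary electrophoresis; positive direction vs DMSO.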
# [20] = biological target: Steroid hormone receptor ERR1 (Homo sapiens) (UniProt P11474); assay: ATG_ERRa_TRANS: Attagene TRANS-FACTORIAL HepG2 Assay for human Estrogen-Related Receptor alpha (ERRa) (AID 2282971; active means hit-call score of the fitted dose curve at least 0.9, where 1 is the maximum); details: HepG2 Attagene TRANS reporter, ERRa transactivation
# Steroid hormone receptor ERR1 (Homo sapiens), sequence (P11474 whole entry, looked up, the tested form may be a part): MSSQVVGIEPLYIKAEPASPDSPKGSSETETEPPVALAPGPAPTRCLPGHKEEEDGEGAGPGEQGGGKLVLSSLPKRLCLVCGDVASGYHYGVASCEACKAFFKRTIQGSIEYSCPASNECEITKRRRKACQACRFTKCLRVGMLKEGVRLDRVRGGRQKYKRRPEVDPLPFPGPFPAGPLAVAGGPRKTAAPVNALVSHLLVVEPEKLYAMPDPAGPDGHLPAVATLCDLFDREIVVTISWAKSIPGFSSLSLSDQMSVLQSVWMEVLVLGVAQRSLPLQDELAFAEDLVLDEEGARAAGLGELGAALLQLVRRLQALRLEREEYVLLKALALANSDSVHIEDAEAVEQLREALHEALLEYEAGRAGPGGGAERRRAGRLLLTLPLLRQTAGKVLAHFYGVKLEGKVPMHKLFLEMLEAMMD
# Method in brief: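 HepG2 cells were transiently transfected with multiple GAL4-UAS reporter units, then dosed with compound for 24 h. Total RNA was reverse-transcribed, reporter cDNA PCR-amplified and fluorescently labelled, and fragments resolved by capillary electrophoresis; induction was compared with DMSO.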
smiles,measurement,setting,value
Cc1cc(Cc2ccc(N)c(C)c2)ccc1N,outcome,[1],inactive
same,outcome,[2],inactive
same,outcome,[3],inactive
same,outcome,[4],inactive
same,outcome,[5],inactive
same,AC50,[6],12.9 µM (active)
same,outcome,[7],inactive
same,outcome,[8],inactive
same,outcome,[9],inactive
same,outcome,[10],inactive
same,outcome,[11],inactive
same,outcome,[12],inactive
same,outcome,[13],inactive
same,outcome,[14],inactive
same,outcome,[15],inactive
CC(C)OC(=O)C(C)(C)Oc1ccc(C(=O)c2ccc(Cl)cc2)cc1,AC50,[1],27.7 µM (active)
same,AC50,[2],12.3 µM (active)
same,AC50,[3],27.5 µM (active)
same,outcome,[4],inactive
same,outcome,[5],inactive
same,outcome,[7],inactive
same,AC50,[8],22.6 µM (active)
same,outcome,[9],inactive
same,outcome,[10],inactive
same,outcome,[11],inactive
same,AC50,[16],27.6 µM (active)
same,AC50,[17],27.1 µM (active)
same,AC50,[13],54.4 µM (active)
same,outcome,[15],inactive
Cc1ccc(-c2cc(C(F)(F)F)nn2-c2ccc(S(N)(=O)=O)cc2)cc1,outcome,[1],inactive
same,AC50,[2],2.58 µM (active)
same,outcome,[18],inactive
same,outcome,[4],inactive
same,outcome,[5],inactive
same,outcome,[6],inactive
same,outcome,[7],inactive
same,outcome,[8],inactive
same,outcome,[9],inactive
same,outcome,[10],inactive
same,outcome,[11],inactive
same,outcome,[17],inactive
same,outcome,[13],inactive
same,outcome,[19],inactive
CN(C)C(=O)NC1(c2ccccc2)CCN(CC[C@@]2(c3ccc(F)c(F)c3)CN(C(=O)c3ccccc3)CCO2)CC1,outcome,[1],inactive
same,AC50,[2],2.43 µM (active)
same,outcome,[18],inactive
same,outcome,[4],inactive
same,outcome,[5],inactive
same,outcome,[7],inactive
same,outcome,[8],inactive
same,AC50,[9],100 µM (active)
same,outcome,[10],inactive
same,outcome,[11],inactive
same,AC50,[16],4.16 µM (active)
same,outcome,[13],inactive
same,outcome,[14],inactive
CCCCC(CC)COC(=O)CCCCCCCC(=O)OCC(CC)CCCC (centres undefined),outcome,[1],inactive
same,outcome,[2],inactive
same,outcome,[4],inactive
same,outcome,[5],inactive
same,outcome,[6],inactive
same,outcome,[7],inactive
same,outcome,[8],inactive
same,outcome,[9],inactive
same,outcome,[10],inactive
same,outcome,[11],inactive
same,outcome,[12],inactive
same,outcome,[20],inactive
same,outcome,[13],inactive
c1ccc2occc2c1,outcome,[1],inactive
same,outcome,[2],inactive
same,outcome,[3],inactive
same,outcome,[4],inactive
same,outcome,[5],inactive
same,outcome,[6],inactive
same,outcome,[7],inactive
same,outcome,[8],inactive
same,outcome,[9],inactive
same,outcome,[10],inactive
same,outcome,[11],inactive
same,outcome,[16],inactive
same,outcome,[12],inactive
same,outcome,[13],inactive
same,outcome,[19],inactive
